Sampled rows, rich in hits. Any-hit rate of the full collection: about 21%.
Shiga toxin inh – inhibitors of Shiga toxin in Vero cells. Vero cells, Shiga toxin protein synthesis inhibition reporter. inhibition, % at 38.7 µM. 290,000 compounds, 9.2% hits. AID 2315; in the data active = inhibition mostly above about 28%, no sharp cut-off; inactive = mostly below about 43%
Giardia FBPA inh – Giardia lamblia aldolase inhibition. purified Giardia FBPA. Potency, µM (top dose mostly 59.6 µM), most hits filed as inhibitors. 290,000 compounds, 0.71% hits; also: nearly all actives have a fitted effect of over 55% in size
Target sequence (A8B2U2 whole entry, looked up): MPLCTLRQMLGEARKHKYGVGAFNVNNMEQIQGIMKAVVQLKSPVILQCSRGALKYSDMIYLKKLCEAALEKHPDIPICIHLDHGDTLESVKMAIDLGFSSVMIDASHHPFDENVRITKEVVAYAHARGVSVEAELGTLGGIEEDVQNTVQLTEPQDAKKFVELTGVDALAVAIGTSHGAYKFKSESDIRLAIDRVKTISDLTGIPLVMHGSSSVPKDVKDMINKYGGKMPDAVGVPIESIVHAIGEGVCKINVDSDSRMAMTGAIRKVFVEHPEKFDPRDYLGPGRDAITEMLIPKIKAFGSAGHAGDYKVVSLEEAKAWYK
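Giardia FBPA (40 nM reagent) was preincubated 10 min at RT with compound (up to 57.5 uM final), then substrate plus GAPDH/TPI/NAD/arsenate coupling system with diaphorase/resazurin was added; resorufin fluorescence (525/598 nm) was read after 20 min.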
Pf growth 96h – P. falciparum growth inhibition at 96 hours. P. falciparum luciferase reporter growth, 96 h. Potency, µM (highest dose often 28.7 µM), hits mostly inhibitors. 320,000 compounds, 6.9% hits
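Infected RBCs, 2% Hct / 0.05% parasitemia final; luciferase-reporter P. falciparum; cpd 96 h, 37 C, 5% CO2; luciferase detection reagent; luminescence.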
Cycloheximide cs – counter-screen hit for Shiga toxin inhibitors, cycloheximide; cell reporter, cycloheximide protein synthesis inhibition counterscreen; max response, %; 300,000 compounds, 12% hits; in the data active = max response mostly above about 13%, no sharp cut-off; inactive = mostly below about 14%; also: read at 38.3 µM for the half of the compounds with a filed dose
NS1 inh – inhibitors of influenza NS1 protein function; Potency, µM (titrated, usually from 46.1 µM); 270,000 compounds, 0.4% hits; calls by dose curve; also: actives are rising curves; nearly all actives have a fitted effect of over 50% in size
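S. cerevisiae expressing influenza A NS1, grown in glucose, washed, then diluted 1:100 into pH 6.0 -URA galactose medium with 23 nl compound. Growth recovery read as OD600; NS1-free strain serves as control.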
Pf growth 48h – P. falciparum growth inhibition at 48 hours (one generation); 310,000 compounds, 5.9% hits; P. falciparum luciferase growth in erythrocytes, 48 h; Potency, µM (highest dose often 28.7 µM), most hits filed as inhibitors
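Firefly luciferase activity from engineered P. falciparum reports growth; inhibitors lower the luminescent signal. Cultures contained 2% hematocrit erythrocytes at 0.1% final parasitemia.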
A number is an active result; i = inactive; ? = inconclusive; nt = no result given; [ ] = remark or other dose. Unless noted, calls follow the shape of the dose curve; as a rule, active = well fitted curve in the direction sought with a large enough effect; inconclusive = small, poorly fitted or top-dose-only effect, or another doubt; inactive = no such curve, though single readings can be large; an effect the other way counts as inactive or inconclusive.

SMILES | Shiga toxin inh | Giardia FBPA inh | Pf growth 96h | Cycloheximide cs | NS1 inh | Pf growth 48h
CCCCCC1=C2CNC(C)(C(=O)OC)C=C2C(C)C1=O (centres undefined) | nt | i | nt | nt | nt | nt
CC(C)c1ccc(NC(=O)C2=NNC(=O)CC2)cc1 | 97 | i | i | 38 | i | i
O=C(O)c1ccc(N/N=C/c2ccc(OC(=O)c3cccc(Cl)c3)cc2)cc1 | 74.8 | i | i | 37.3 | i | i
CSCC(C)N1CCC(n2nccc2NC(=O)CCCc2ccccc2)CC1 (centres undefined) | i | i | ? | i | i | i
COc1ccc(-n2nnc3c(=O)n(Cc4cc(C)ccc4C)cnc32)cc1 | i | i | 5.22µM | i | i | i
CCC(C)(C)NC(=O)C(c1ccc(F)cc1)N(Cc1cccs1)C(=O)c1cnccn1 (centres undefined) | i | i | ? | i | i | i
Cc1ccc(OCC(=O)N2CCN(c3nnc(-c4ccc(C)cc4)c4ccccc34)CC2)cc1 | i | i | 2.9µM | i | i | nt
CCOC(=O)c1ccc(NC(=O)CC2C(=O)N(c3ccc(F)cc3)C(=O)N2CCC(C)C)cc1 (centres undefined) | i | i | 5.86µM | i | i | nt
COc1cc2c(cc1OC)[C@@H]1Cc3ccc(OC)c(OC)c3CN1CC2 | i | ? | ? | i | i | ?
Cc1cc(NC(=O)c2ccc3c(c2)C(=O)N(c2cccc(C)c2C)C3=O)no1 | i | i | ? | i | i | i
N/C(=N\OC(=O)c1ccco1)c1cccc([N+](=O)[O-])c1 | 121 | i | i | 48 | i | i
Cc1ccc2nc(N(CCCN(C)C)C(=O)c3ccc(S(=O)(=O)N4CCCCCC4)cc3)sc2c1 | i | i | ? | i | i | 13µM
NC(=O)CC1C(=O)N(c2ccc(F)cc2)C(=O)N1NC(=O)CCc1ccccc1 (centres undefined) | i | i | i | i | i | i
COCC(=O)N1CCC2(CC1)CN(C(c1ccccc1)c1ccccc1)C2 | nt | i | nt | nt | nt | nt
CN(C)CCN(C(=O)C1CCN(S(=O)(=O)c2cccs2)CC1)c1nc2ccccc2s1 | nt | nt | i | nt | nt | i
CC(C)c1nc(C(=O)N2CCCC(N3CCN(c4cccc(Cl)c4)CC3)C2)cs1 (centres undefined) | i | i | 3.7µM | i | i | ?
CCc1ccc(NC(=S)NC2CC3CCC(C2)N3Cc2ccco2)cc1 (centres undefined) | i | i | i | i | i | ?
c1coc(CNc2ncnc3[nH]ncc23)c1 | i | i | i | i | i | ?
O=C(COc1ccccc1Cl)Nc1ccc(S(=O)(=O)Nc2ccccn2)cc1 | i | i | i | i | i | i
CCN(CC)C(=O)CS(=O)(=O)CC(=O)Nc1cc(OCCOC)c(Cl)cc1Cl | i | i | ? | i | i | i
O=C(Oc1ccc(/C=N/O)cc1)c1ccccc1 | i | i | i | 23.2 | i | nt
CCn1nnc(NC(=O)c2ccco2)n1 | i | i | i | i | i | i
CCN1CCN(C(=O)C2CCCN(S(=O)(=O)c3cccc4nsnc34)C2)CC1 (centres undefined) | i | i | ? | i | i | i
O=C(Nc1ccc2oc(=O)ccc2c1)c1ccc(-c2cccc([N+](=O)[O-])c2)o1 | i | i | ? | i | i | 4.1µM
CC(NC(=O)C1CCN(C(=O)c2cccs2)CC1)c1ccc(S(N)(=O)=O)cc1 (centres undefined) | nt | nt | i | nt | nt | ?
SMILES | Shiga toxin inh | Giardia FBPA inh | Pf growth 96h | Cycloheximide cs | NS1 inh | Pf growth 48h
COc1ccccc1Cn1c(=O)c2ccccc2n2c(SCc3csc(C)n3)nnc12 | i | i | 5.2µM | i | i | ?
Cc1ccccc1C(=O)Nc1ccnn1C1CCN(CC2CC=CCC2)CC1 (centres undefined) | i | nt | 15µM | i | i | i
CCCCCCCC1=Cc2ccccc2C(CC(C)=O)N1C(=O)OC (centres undefined) | nt | i[12.9 µM] | nt | nt | nt | nt
O=C(N/N=C/c1ccc(OC(=O)c2ccccc2)cc1)c1ccc(CN2CCOCC2)cc1 | i | i | i | i | i | i
CC(=O)c1ccc(OCc2cc(C(=O)N3CCC[C@H]3CO)no2)cc1 | i | nt | ? | i | i | i
CC(=O)c1ccc(OCc2cc(C(=O)N3CCN(c4ccccc4)CC3C)no2)cc1 (centres undefined) | 53 | i | i | 48 | i | i
CSc1ccccc1OCc1cc(C(=O)N2CCN(c3ccccc3)CC2C)no1 (centres undefined) | 99 | i | i | 57 | ? | ?
Cc1ccc(CNS(=O)(=O)c2c(C)[nH]c(C)c2C(=O)N2CCCCC2)o1 | i | i | 13.1µM | i | i | i
CCOC(=O)c1nnn(-c2nonc2N)c1-c1ccc(C)cc1 | i | i | i | i | i | 14.7µM
O=C1CCC(C(=O)Nc2nnc(C3CC3)s2)=NN1 | i | ? | i | i | i | i
Cc1ccc(NC(=O)c2sccc2C)nc1 | 88 | nt | i | 49 | i | i
N/C(=N\OC(=O)c1ccco1)c1cccc(Br)c1 | 154 | i | nt | 40 | i | i
CCOC(=O)[C@@H]1[C@H]2COc3ccc(Br)cc3[C@@H]2N2C(=O)N(c3cccc(C)c3)C(=O)[C@]12C | i | i | ? | i | i | i
CC(CN1CCC(n2nccc2NC(=O)CCCc2ccccc2)CC1)c1ccccc1 (centres undefined) | i | nt | 12µM | i | i | 15µM
C[C@H]1Cc2c(-c3ccccc3)nc3c(c2CO1)CN(C(=O)c1cccnc1)CC3 | nt | i[12.9 µM] | nt | nt | nt | nt
CC(C)n1cc(C(=O)N2CCCC(N3CCN(c4ccc(F)cc4)CC3)C2)cn1 (centres undefined) | i | nt | ? | i | i | i
CCOC(=O)[C@@H]1[C@H]2COc3cc(OC)ccc3[C@@H]2N2C(=O)N(c3ccc(C(F)(F)F)cc3)C(=O)[C@]12C | i | i | 12µM | i | i | ?
COc1cccc(C(C[N+](=O)[O-])c2c(C)[nH]n(-c3ccccc3)c2=O)c1 (centres undefined) | i | 13µM | i | i | i | i
COc1ccc(C(=O)Nc2ccc(C)cn2)c(OC)c1 | i | i | i | i | i | i
Cc1ccc(-c2nnc(N3CCN(C(=O)COc4cccc(C)c4)CC3)c3ccccc23)cc1 | i | i | 13µM | i | i | 8.3µM
COc1ccc(CNS(=O)(=O)c2c(C)[nH]c(C)c2C(=O)N2CCCCC2)cc1 | i | i | i | i | i | i
COc1cc2c(cc1OC)C1Cc3ccc(OC)c(OC)c3CN1CC2 (centres undefined) | i | i | ? | i | i | 1.3µM
Cc1ccc(NC(=O)C(=O)Nc2ccc(C)cn2)nc1 | 85 | i | ? | 50 | nt | i

Compound activity from PubChem.
